Source: PubChem BioAssay (Tox21)
Records with an inconclusive call do not appear. A call without a number means that no potency is given here. Active and inactive are the calls of the source. Calls come from the whole dose curve.

The molecules below were run against Acetylcholinesterase (Homo sapiens) (UniProt P22303) (assay: Acetylcholinesterase (AChE) small molecule antagonists: colormetric cell-based qHTS assay (AID 1347395; note: nearly all actives have a fitted effect of over 30% in size)). Conditions: SH-SY5Y cells AChE activity, colorimetric (Ellman); series mostly up to 115 µM.
Chain of Acetylcholinesterase (Homo sapiens) (P22303 whole entry, looked up): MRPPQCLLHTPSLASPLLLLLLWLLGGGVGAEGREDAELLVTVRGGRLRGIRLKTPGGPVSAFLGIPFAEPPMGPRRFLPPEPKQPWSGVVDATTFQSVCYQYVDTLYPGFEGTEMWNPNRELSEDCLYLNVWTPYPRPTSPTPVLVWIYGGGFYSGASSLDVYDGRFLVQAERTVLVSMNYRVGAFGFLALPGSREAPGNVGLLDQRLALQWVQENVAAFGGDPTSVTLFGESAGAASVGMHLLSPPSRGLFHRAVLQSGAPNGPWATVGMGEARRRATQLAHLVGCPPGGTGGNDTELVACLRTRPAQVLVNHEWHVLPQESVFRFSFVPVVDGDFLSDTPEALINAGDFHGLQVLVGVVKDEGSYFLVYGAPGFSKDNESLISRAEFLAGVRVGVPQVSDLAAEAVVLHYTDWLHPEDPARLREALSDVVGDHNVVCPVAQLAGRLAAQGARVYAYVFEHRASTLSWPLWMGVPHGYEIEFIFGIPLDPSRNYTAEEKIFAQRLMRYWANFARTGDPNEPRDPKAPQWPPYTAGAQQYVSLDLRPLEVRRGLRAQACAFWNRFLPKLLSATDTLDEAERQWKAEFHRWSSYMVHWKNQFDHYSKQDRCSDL
Outline: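 After overnight attachment at 37 C, SH-SY5Y cells get 30 min compound exposure; detection cocktail (acetylthiocholine, DTNB) then incubates 90 min at 37 C, and absorbance reflects AChE-generated thiocholine.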
In the case of Nc1cc([N+](=O)[O-])cc(Cl)c1O, the Potency is reported as “inactive”. With c1cc2ccc3ccc4ccc5cccc6c(c1)c2c3c4c56 the activity, negative = inhibition was 3.35% [at 4.07 µM] (inactive). In the case of O=C(COCCOCCOCC(=O)Nc1c(I)cc(I)c(C(=O)O)c1I)Nc1c(I)cc(I)c(C(=O)O)c1I, the Potency is reported as “inactive”. With O=C(O)C1CCC(C(=O)O)CC1 (stereo not given) the Potency was “inactive”. For O=C1OC(=O)C2CC=CCC12 (stereo not given), the Potency was “inactive”. CCC(=O)Nc1ccc(O)cc1 was tested, and the Potency was “inactive”. O=C1O[C@H]([C@@H](O)CO)C(O)=C1O was tested, and the Potency was “inactive”. In the case of c1ccc2nccnc2c1, the Potency is reported as “inactive”. In the case of C=COC(=O)C(C)(CC)CCC(C)C (stereo not given), the Potency is reported as “inactive”. In the case of COC(=O)Nc1nc2ccc(C(=O)C3CC3)cc2[nH]1, the Potency is reported as “inactive”. For COc1ccc(-c2cc(C(F)F)nn2-c2ccc(S(N)(=O)=O)cc2)cc1F, the Potency was “inactive”. In the case of CCC(CC)(CC(=O)Nc1cccc(/C=C/c2nc(C3CCC3)cs2)c1)C(=O)O, the Potency is reported as “inactive”. For COC(=O)CCS, the Potency was “inactive”. For C/C(C=O)=C\c1ccccc1, the Potency was “inactive”. In the case of NCCCN1CCN(CCCN)CC1, the Potency is reported as “inactive”. With CC1=NC(C)OC1C (stereo not given) the Potency was “inactive”. In the case of CCC(=O)O[C@]1(C(=O)CCl)[C@@H](C)C[C@H]2[C@@H]3CCC4=CC(=O)C=C[C@]4(C)[C@@]3(F)[C@@H](O)C[C@@]21C, the Potency is reported as “inactive”. In the case of OB(O)O, the Potency is reported as “inactive”. In the case of O=C(c1ccc(O)cc1)c1ccc(O)cc1, the Potency is reported as “inactive”. In the case of CC(C)(N=C=O)c1cccc(C(C)(C)N=C=O)c1, the Potency is reported as “inactive”. In the case of CN1C(=O)c2ccccc2C1=O, the Potency is reported as “inactive”. CC(=O)c1ccc(C(C)=O)cc1 was tested, and the Potency was “inactive”. In the case of COC(=O)c1c(Cl)c(Cl)c(C(=O)OC)c(Cl)c1Cl, the Potency is reported as “inactive”. With CCOC(=O)C(C)C(C)=O (stereo not given) the Potency was “inactive”. In the case of CC(C)(CO)COC(=O)C(C)(C)CO, the Potency is reported as “inactive”. For OCCN1CCN(CCCN2c3ccccc3C=Cc3ccccc32)CC1, the Potency was “inactive”. In the case of Cc1cc(Br)ccc1NC(=O)CCl, the Potency is reported as “inactive”. With COC(=O)N/N=C/c1c[n+]([O-])c2ccccc2[n+]1[O-] the Potency was “inactive”. NCCO was tested, and the Potency was “inactive”. With O=C1CCCCCCCCCCCCCC1 the Potency was “inactive”. For CCCCCCCCCOS(=O)(=O)O, the Potency was “inactive”. With CO[Si](CCCNCCN)(OC)OC the Potency was “inactive”. Cc1ccc(C(=O)Nc2ccc(S(=O)(=O)O)c3cc(S(=O)(=O)O)cc(S(=O)(=O)O)c23)cc1NC(=O)c1cccc(NC(=O)Nc2cccc(C(=O)Nc3cc(C(=O)Nc4ccc(S(=O)(=O)O)c5cc(S(=O)(=O)O)cc(S(=O)(=O)O)c45)ccc3C)c2)c1 was tested, and the Potency was “inactive”. For CC(C)(c1ccc(Oc2ccc(N)cc2)cc1)c1ccc(Oc2ccc(N)cc2)cc1, the Potency was “inactive”. With CC1=CC[C@H](C(C)C)C=C1 the Potency was “inactive”. In the case of Oc1c(Cl)cc(Cl)c(Cl)c1Cl, the Potency is reported as “inactive”. In the case of Cc1ccccc1N=C(N)Nc1ccccc1C, the Potency is reported as “inactive”. In the case of COc1ccc(O)cc1, the Potency is reported as “inactive”. C[C@]12C=CC(=O)C=C1CC[C@@H]1[C@@H]2C(=O)C[C@@]2(C)[C@H]1CC[C@]2(O)C(=O)CO was tested, and the Potency was “inactive”. For COc1ccc2nc(S(=O)Cc3ncc(C)c(OC)c3C)[nH]c2c1 (stereo not given), the Potency was “inactive”.
